We go through 39 molecules from PubChem BioAssay.

“And” between values parts separate entries of the source, which are not always exact repeats. Equal values may be shown once.

One test can be described thus: EMT-state selective cytotoxicity in co-culture – imaging, PC-3E GFP, TEM4-18 mCherry, primary screen (AID 1345086).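 Further: cells exposed to compound for 72 h before imaging.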 The following applies: PC-3E GFP / TEM4-18 mCherry co-culture, imaging cell counts; measured here: epithelial PC-3E GFP cell survival; at 1 µM.
`O=C1N[C@@H]2[C@@H](Sc3ccccc3)OC(CO)C(O)[C@@H]2O1` (stereo partly drawn) came in with a normalised cell number of 1.

With `COc1ccc2cc(C(C)=O)ccc2c1`, the normalised cell number was 0.99.

For `COC(=O)c1cn(C2CC2)c2c(OC)c(F)c(F)c(N)c2c1=O`, the normalised cell number was 0.97.

Turning to `CCC(/C=C/[C@@H](C)[C@H]1CCC2C3CC=C4C[C@@H](O)CC[C@]4(C)C3CC[C@@]21C)C(C)C` (stereo partly drawn), the normalised cell number turned out to be 1.13.

`CC(=O)OCC1O[C@H](Sc2ccc(C)cc2)[C@@H]2[C@@H](OC(=O)N2C(C)=O)C1OC(C)=O` (stereo partly drawn) registered a normalised cell number of 1.36.

For the molecule `CC(=O)NC1[C@@H](O)C2OC(c3ccccc3)OCC2O[C@H]1Sc1ccccc1` (stereo partly drawn), the normalised cell number amounted to 1.06.

`CC/C=C1C=C(/C=C/CO)C(=O)O/1` registered a normalised cell number of 1.05.

The molecule `COc1cc(O)c(C(C)=O)c(O)c1` had a normalised cell number of 0.97.

Molecule `C[C@H]1[C@H](C)CC[C@]2(C(=O)O)CC[C@]3(C)C(=CCC4[C@@]5(C)C[C@@H](O)[C@H](O)[C@@](C)(CO)C5CC[C@]43C)[C@H]12` (stereo partly drawn) registered a normalised cell number of 0.97.

As for `CC(CC(=O)N1CCOC1=O)N1C(=S)OC[C@@H]1Cc1ccccc1` (stereo partly drawn), the normalised cell number came out at 0.88.

With `Oc1ccc2ccccc2c1Oc1ccc2ccccc2c1`, the normalised cell number came to 0.86.

For the molecule `CC(=O)O[C@H]1CC[C@@]2(C)C(CC[C@]3(C)C2CC=C2C4CC(C)(C)CC[C@]4(C)CC[C@]23C)C1(C)C` (stereo partly drawn), the normalised cell number came out at 1.04.

In turn, `C[C@@H]1C[C@H](O)/C=C/[C@H](O)[C@@H](O)CC(=O)O1` had a normalised cell number of 1.16.

As to `OC[C@H]1O[C@@](CO)(O[C@@H]2O[C@H](CO)[C@@H](O)[C@H](O)[C@H]2O)[C@@H](O[C@@H]2O[C@H](CO)[C@@H](O)[C@H](O)[C@H]2O)[C@@H]1O`, the normalised cell number was determined as 1.13.

In the case of `COc1c(F)c(F)cc(C(N)=O)c1F`, the normalised cell number stood at 0.96.

As for `Cc1ccc(S[C@H]2OC(CO)C(O)[C@H](O)[C@@H]2N)cc1` (stereo partly drawn), the normalised cell number was found to be 1.

With `NC(=O)c1c(Cl)nc(Cl)c2ccccc12`, the normalised cell number was found to be 0.92.

Take `CC(=O)C(C)(C)[C@H]1OC2CC[C@@]3(C)[C@@](O)(CC[C@H]4Cc5c([nH]c6ccccc56)[C@@]43C)C2=CC1=O` (stereo partly drawn): the normalised cell number was 1.15.

The molecule `CCCc1ccc(C(=O)O)nc1` returned a normalised cell number of 1.18.

`CC1(C)CC[C@]2(C(=O)O)CC[C@]3(C)C(=CCC4[C@@]5(C)CC[C@H](O)[C@@](C)(CO)C5CC[C@]43C)C2C1` (stereo partly drawn) registered a normalised cell number of 1.05.

As for `Cc1ccc(S[C@H]2OC3COC(c4ccccc4)OC3[C@@H]3OC(=O)N[C@H]23)cc1` (stereo partly drawn), the normalised cell number was determined as 0.36.

Molecule `COc1c(O)cc2c(c1O)C(=O)O[C@@H](C)[C@@H]2O` gave a normalised cell number of 1.01.

On to `CC(C)(C)Oc1c(F)c(F)nc(F)c1Cl`, for which the normalised cell number came out at 0.78.

In turn, `O=C1C[C@@H]2[C@H](Br)[C@@H](O)C[C@@H]2O1` gave a normalised cell number of 1.24.

With `COC(=O)C1O[C@H](OCc2ccccc2)[C@@H](OC(=O)c2ccccc2)[C@@H](OC(=O)c2ccccc2)C1O` (stereo partly drawn), the normalised cell number was determined as 1.18.

Molecule `COC(=O)CCC(C)[C@H]1CCC2C3C(C[C@H](O)[C@@]21C)[C@@]1(C)CC[C@@H](O)C[C@H]1C[C@H]3O` (stereo partly drawn) had a normalised cell number of 0.89.

Take `C=C[C@@](C)(O)CCC1C(=C)C[C@H](OC(C)=O)C2C(C)(C)CCCC12C` (stereo partly drawn): the normalised cell number came to 1.03.

On to `C[C@@H](O)[C@H]1C(=O)N2C(C(=O)O)=C(SC3CN[C@H](C(=O)N(C)C)C3)[C@H](C)[C@H]12` (stereo partly drawn), for which the normalised cell number amounted to 0.98.

Take `O=C(O)c1cn(C2CC2)c2cc(N3CCN(c4ncncn4)CC3)c(F)cc2c1=O`: the normalised cell number came out at 0.88.

`CC(=O)OC1(C)CC[C@@]23CC1C(C)(C)[C@@H]2CC[C@H]3C` (stereo partly drawn) gave a normalised cell number of 1.16.

For the molecule `CC1CCCC(O)/C=C/C(O)C(=O)c2c(O)cc(O)cc2CC(=O)O1` (stereo not drawn), the normalised cell number worked out at 0.89.

Turning to `CC1=C(/C=C/C(C)=C/C=C/C(C)=C/C=C/C=C(C)/C=C/C=C(C)/C=C/C2=C(C)C(=O)C(O)CC2(C)C)C(C)(C)CC(O)C1=O` (stereo not drawn), the normalised cell number was determined as 0.97.

The molecule `CC(C)[C@@H]1CC[C@]2(CO2)[C@@H]2C(=O)OCC(C(=O)O)=C[C@H]21` registered a normalised cell number of 1.02.

For `COc1c(F)c(F)cc(C(=O)O)c1F`, the normalised cell number was 0.89 and 0.98.

`CO[C@@H]1CC(=O)c2cccc3c2C12Oc1ccc(O)c4c1[C@](O3)(O2)C1O[C@@H]1[C@@H]4O` (stereo partly drawn): the normalised cell number stood at 1.

As to `CC(=O)O[C@H]1CC[C@@]2(C)C(=CCC3C2CC[C@@]2(C)C3CC[C@@H]2C(C)CCCC(C)C)C1` (stereo partly drawn), the normalised cell number turned out to be 0.99.

Turning to `CNC1C(O[C@@H]2OC(CO)C(N)[C@H](O)C2O)OC2CC(N)[C@@H](OC3C(N)C[C@@H](N)C(O)[C@H]3O)OC2C1O` (stereo partly drawn), the normalised cell number came to 0.92.

In turn, `COc1c(N2CC[C@@H](CN)C2)c(F)cc2c(=O)c(C(=O)O)cn(CCCCN3C(=O)c4ccccc4C3=O)c12` showed a normalised cell number of 1.09.

In turn, `C=C1C2=C(C(=O)N1OC)[C@H](O)[C@](C)(O)[C@H](CCCCC)O2` gave a normalised cell number of 1.01.

The test is the same for the next values; noted with them: PC-3E GFP / TEM4-18 mCherry co-culture, imaging cell counts; measured here: mesenchymal TEM4-18 mCherry cell survival; at 1 µM.
In the case of `O=C1N[C@@H]2[C@@H](Sc3ccccc3)OC(CO)C(O)[C@@H]2O1` (stereo partly drawn), the normalised cell number came out at 0.97.

In turn, `COc1ccc2cc(C(C)=O)ccc2c1` registered a normalised cell number of 1.12.

The molecule `COC(=O)c1cn(C2CC2)c2c(OC)c(F)c(F)c(N)c2c1=O` yielded a normalised cell number of 1.07.

As for `CCC(/C=C/[C@@H](C)[C@H]1CCC2C3CC=C4C[C@@H](O)CC[C@]4(C)C3CC[C@@]21C)C(C)C` (stereo partly drawn), the normalised cell number amounted to 1.2.

Molecule `CC(=O)OCC1O[C@H](Sc2ccc(C)cc2)[C@@H]2[C@@H](OC(=O)N2C(C)=O)C1OC(C)=O` (stereo partly drawn) came in with a normalised cell number of 1.05.

`CC(=O)NC1[C@@H](O)C2OC(c3ccccc3)OCC2O[C@H]1Sc1ccccc1` (stereo partly drawn) showed a normalised cell number of 1.09.

For the molecule `CC/C=C1C=C(/C=C/CO)C(=O)O/1`, the normalised cell number turned out to be 1.06.

For the molecule `COc1cc(O)c(C(C)=O)c(O)c1`, the normalised cell number was 0.97.

Molecule `C[C@H]1[C@H](C)CC[C@]2(C(=O)O)CC[C@]3(C)C(=CCC4[C@@]5(C)C[C@@H](O)[C@H](O)[C@@](C)(CO)C5CC[C@]43C)[C@H]12` (stereo partly drawn) showed a normalised cell number of 1.13.

For the molecule `CC(CC(=O)N1CCOC1=O)N1C(=S)OC[C@@H]1Cc1ccccc1` (stereo partly drawn), the normalised cell number stood at 0.95.

In the case of `Oc1ccc2ccccc2c1Oc1ccc2ccccc2c1`, the normalised cell number stood at 0.79.

As to `CC(=O)O[C@H]1CC[C@@]2(C)C(CC[C@]3(C)C2CC=C2C4CC(C)(C)CC[C@]4(C)CC[C@]23C)C1(C)C` (stereo partly drawn), the normalised cell number is 1.15.

In the case of `C[C@@H]1C[C@H](O)/C=C/[C@H](O)[C@@H](O)CC(=O)O1`, the normalised cell number amounted to 1.02.

Molecule `OC[C@H]1O[C@@](CO)(O[C@@H]2O[C@H](CO)[C@@H](O)[C@H](O)[C@H]2O)[C@@H](O[C@@H]2O[C@H](CO)[C@@H](O)[C@H](O)[C@H]2O)[C@@H]1O` yielded a normalised cell number of 1.01.

On to `COc1c(F)c(F)cc(C(N)=O)c1F`, for which the normalised cell number was 0.99.

On to `Cc1ccc(S[C@H]2OC(CO)C(O)[C@H](O)[C@@H]2N)cc1` (stereo partly drawn), for which the normalised cell number was 0.97.

Take `NC(=O)c1c(Cl)nc(Cl)c2ccccc12`: the normalised cell number amounted to 1.03.

Molecule `CC(=O)C(C)(C)[C@H]1OC2CC[C@@]3(C)[C@@](O)(CC[C@H]4Cc5c([nH]c6ccccc56)[C@@]43C)C2=CC1=O` (stereo partly drawn) came in with a normalised cell number of 1.

For the molecule `CCCc1ccc(C(=O)O)nc1`, the normalised cell number amounted to 0.99.

Consider `CC1(C)CC[C@]2(C(=O)O)CC[C@]3(C)C(=CCC4[C@@]5(C)CC[C@H](O)[C@@](C)(CO)C5CC[C@]43C)C2C1` (stereo partly drawn), for which the normalised cell number was determined as 0.98.

The molecule `Cc1ccc(S[C@H]2OC3COC(c4ccccc4)OC3[C@@H]3OC(=O)N[C@H]23)cc1` (stereo partly drawn) returned a normalised cell number of 0.55.

As to `COc1c(O)cc2c(c1O)C(=O)O[C@@H](C)[C@@H]2O`, the normalised cell number was found to be 1.02.

Molecule `CC(C)(C)Oc1c(F)c(F)nc(F)c1Cl` had a normalised cell number of 0.76.

On to `O=C1C[C@@H]2[C@H](Br)[C@@H](O)C[C@@H]2O1`, for which the normalised cell number worked out at 0.91.

As to `COC(=O)C1O[C@H](OCc2ccccc2)[C@@H](OC(=O)c2ccccc2)[C@@H](OC(=O)c2ccccc2)C1O` (stereo partly drawn), the normalised cell number was 1.2.

On to `COC(=O)CCC(C)[C@H]1CCC2C3C(C[C@H](O)[C@@]21C)[C@@]1(C)CC[C@@H](O)C[C@H]1C[C@H]3O` (stereo partly drawn), for which the normalised cell number was 1.02.

For the molecule `C=C[C@@](C)(O)CCC1C(=C)C[C@H](OC(C)=O)C2C(C)(C)CCCC12C` (stereo partly drawn), the normalised cell number was found to be 1.08.

The molecule `C[C@@H](O)[C@H]1C(=O)N2C(C(=O)O)=C(SC3CN[C@H](C(=O)N(C)C)C3)[C@H](C)[C@H]12` (stereo partly drawn) had a normalised cell number of 0.99.

`O=C(O)c1cn(C2CC2)c2cc(N3CCN(c4ncncn4)CC3)c(F)cc2c1=O` displayed a normalised cell number of 1.08.

Molecule `CC(=O)OC1(C)CC[C@@]23CC1C(C)(C)[C@@H]2CC[C@H]3C` (stereo partly drawn) had a normalised cell number of 1.15.

For the molecule `CC1CCCC(O)/C=C/C(O)C(=O)c2c(O)cc(O)cc2CC(=O)O1` (stereo not drawn), the normalised cell number came out at 0.99.

Regarding `CC1=C(/C=C/C(C)=C/C=C/C(C)=C/C=C/C=C(C)/C=C/C=C(C)/C=C/C2=C(C)C(=O)C(O)CC2(C)C)C(C)(C)CC(O)C1=O` (stereo not drawn), the normalised cell number worked out at 1.08.

In turn, `CC(C)[C@@H]1CC[C@]2(CO2)[C@@H]2C(=O)OCC(C(=O)O)=C[C@H]21` yielded a normalised cell number of 1.05.

Turning to `COc1c(F)c(F)cc(C(=O)O)c1F`, the normalised cell number is 0.98 and 0.99.

Molecule `CO[C@@H]1CC(=O)c2cccc3c2C12Oc1ccc(O)c4c1[C@](O3)(O2)C1O[C@@H]1[C@@H]4O` (stereo partly drawn) showed a normalised cell number of 0.98.

`CC(=O)O[C@H]1CC[C@@]2(C)C(=CCC3C2CC[C@@]2(C)C3CC[C@@H]2C(C)CCCC(C)C)C1` (stereo partly drawn): the normalised cell number was 1.15.

`CNC1C(O[C@@H]2OC(CO)C(N)[C@H](O)C2O)OC2CC(N)[C@@H](OC3C(N)C[C@@H](N)C(O)[C@H]3O)OC2C1O` (stereo partly drawn) returned a normalised cell number of 1.1.

Take `COc1c(N2CC[C@@H](CN)C2)c(F)cc2c(=O)c(C(=O)O)cn(CCCCN3C(=O)c4ccccc4C3=O)c12`: the normalised cell number amounted to 1.09.

In turn, `C=C1C2=C(C(=O)N1OC)[C@H](O)[C@](C)(O)[C@H](CCCCC)O2` yielded a normalised cell number of 1.15.
